Experimental data from PubChem BioAssay AID624040 (The Scripps Research Institute Molecular Screening Center, 2012).
The whole screen tested about 360,000 compounds, of which about 2,100 (0.58%) were called active. The full list was thinned out, with actives kept by preference. A number with no mark means an inactive call.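 How the source made its calls: active means inhibition above a per-plate cutoff, the mean of that plate's test compounds plus 3 SD (cut at about 27% in these data); inactive means the rest.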

molecular target: Muscarinic acetylcholine receptor M5 (Homo sapiens) (UniProt P08912); test: CHRM5 blockers of acetylcholine calcium response – CHO cells, Fluo-8 calcium fluorescence, primary screen (AID 624040); settings: CHO-hM5 cells, ACh EC80, at 3 µM, active compounds read high;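 further: 0% = acetylcholine EC80 with DMSO and 100% = DMSO without agonist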
Sequence (P08912 whole entry, looked up): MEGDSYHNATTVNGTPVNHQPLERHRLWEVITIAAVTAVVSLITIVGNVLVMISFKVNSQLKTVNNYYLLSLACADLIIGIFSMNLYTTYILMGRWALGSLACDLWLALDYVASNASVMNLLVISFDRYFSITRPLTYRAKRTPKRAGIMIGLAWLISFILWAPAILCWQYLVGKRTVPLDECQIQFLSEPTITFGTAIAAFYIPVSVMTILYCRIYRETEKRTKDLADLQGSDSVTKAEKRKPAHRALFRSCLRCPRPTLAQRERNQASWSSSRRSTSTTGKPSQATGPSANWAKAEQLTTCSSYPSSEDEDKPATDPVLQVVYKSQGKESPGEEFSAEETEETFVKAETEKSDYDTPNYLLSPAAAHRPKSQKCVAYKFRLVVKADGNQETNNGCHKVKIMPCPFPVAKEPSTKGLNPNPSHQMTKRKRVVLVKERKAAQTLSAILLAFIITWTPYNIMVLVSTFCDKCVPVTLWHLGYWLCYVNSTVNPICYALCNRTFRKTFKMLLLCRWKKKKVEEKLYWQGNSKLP

| SMILES | inhibition |
| --- | --- |
| CCOC(=O)c1c(S(=O)(=O)Nc2ccc(CN3CCC(C)CC3)cc2)c(C)n(C)c1C | 0.52% |
| CCC(C(=O)OCC(=O)Nc1ccc(C(=O)Nc2ccc(OC)cc2)cc1)c1ccccc1 (stereo not given) | 36.3% (active) |
| CC(=O)NC(CC(=O)Nc1nccs1)c1ccccc1 (stereo not given) | -3.08% |
| O=C(Cc1ccc(Cl)cc1)NC(=S)Nc1ccccc1O | 64.5% (active) |
| Cc1ccc(NC(=O)OCCNC(=O)c2ccncc2)cc1 | 50% (active) |
| OC(COc1ccc2ccccc2c1)Cn1cncn1 (stereo not given) | -0.83% |
| Cc1cccc(N2CCN(S(=O)(=O)c3ccc(-c4cc(C)no4)s3)CC2C)c1 (stereo not given) | -1.63% |
| COC(CCN(C)C)(c1ccccc1)c1ccccc1 | 11.5% |
| O=C(CNCCO)NC12CC3CC(CC(C3)C1)C2 | -2.76% |
| Cc1nc(C)c(C(=O)N(c2ccc(C)c(C)c2)C(C(=O)NCc2ccco2)c2ccccc2)s1 (stereo not given) | 2.62% |
| O=C(NCc1ccccc1CN1CCCC1)C1CCN(S(=O)(=O)c2ccc(Cl)cc2)CC1 | 1.2% |
| O=C1C2C3C=CC(C3)C2C(=O)N1c1ccc(-c2nc3ccccc3c(=O)o2)cc1 (stereo not given) | -6.13% |
| COc1cccc(CNc2nc3cc(-c4csc5ccccc45)sc3c(=O)n2C)c1 | 2.12% |
| Cc1cc(-c2ccc(C)c(S(=O)(=O)NCCCN(Cc3ccccc3)C(C)C)c2)on1 | -8.38% |
| CC1OC2C(OC1C)N(S(C)(=O)=O)CCN2S(C)(=O)=O (stereo not given) | -2.68% |
| CN(C(=O)CN1CCN(c2cc(-c3ccc(OCc4ccccc4)cc3)ncn2)CC1)c1ccccc1 | 27.1% (active) |
| O=c1cc(CN2CCCCCCC2)c2c(ccc3ccccc32)o1 | 1.52% |
| CN(C)Cc1ccccc1C1(O)c2ccccc2CSc2ccccc21 (stereo not given) | 18.8% |
| CC(C)NS(=O)(=O)c1ccc(OCC(=O)NC2CCCCCC2)cc1 | 1.3% |
| CCOc1ccc(C(=O)Nc2ccc(S(=O)(=O)Nc3cc(C)on3)cc2)cc1 | 7.9% |
| COc1ccccc1C(CNC(=O)c1ccc(C)c(S(=O)(=O)N2CCCCC2)c1)N(C)C (stereo not given) | 98.7% (active) |
| CCC(C)(C)NC(=O)CN(C(=O)C(=O)Nc1ccc2c(c1)OCCO2)C(C)(C)CC | 1.43% |
| CC(C)c1ccc2oc(=O)cc(CN3CCN(Cc4ccccc4)CC3)c2c1 | 27.9% (active) |

| SMILES | inhibition |
| --- | --- |
| COc1ccc(CNC(=O)COc2cccnc2[N+](=O)[O-])cc1 | 8.36% |
| CCC(=O)c1ccc(N2CCN(C(=O)c3cc([N+](=O)[O-])ccc3F)CC2)c(F)c1 | 17.6% |
| OC(c1ccccc1)(c1ccccc1)C1CCN(CCCOc2ccccc2)CC1 | 97.1% (active) |
| COCCn1c(SCC(=O)Nc2cc(OC)ccc2OC)nc2c(c1=O)SC(C)C2 (stereo not given) | 3.68% |
| COc1ccc(NC(=O)/C(Cl)=C(/Cl)S(=O)Cc2ccc(C)cc2)cn1 (stereo not given) | 34.9% (active) |
| COc1ccc(S(=O)(=O)NCCOc2ccccc2)cc1F | -2.02% |
| Cc1ccc(S(=O)(=O)n2oc(=O)c(C3CCCCC3)c2N)cc1 | 33.2% (active) |
| CC(C)c1nnc(NC(=O)C2CCCN2S(=O)(=O)c2ccc(Cl)cc2)s1 (stereo not given) | -0.86% |
| COc1cccc(COC(=O)C2CCN(S(=O)(=O)c3ccc(Cl)cc3)CC2)c1OC | 10.6% |
| COc1ccc(NC(=O)COC(=O)c2ccc(NS(=O)(=O)/C=C/c3ccccc3)cc2)cc1 | 14.2% |
| CC1=C(C(N)=O)C(c2sccc2C)n2nnnc2N1 (stereo not given) | -6.06% |
| COc1cccc(N(CC(=O)NCc2ccccc2)C(=O)CCC(=O)Nc2nccs2)c1 | 9.51% |
| CC(=O)Oc1ccc(C(=O)Nc2nccs2)cc1 | -0.3% |
| CN(C)C1CN(Cc2cn(Cc3ccccc3)nn2)S(=O)(=O)C1 (stereo not given) | 0.6% |
| Cc1ccccc1NS(=O)(=O)CCCCC(Cl)(Cl)Cl | 3.5% |
| Clc1ccc(C[n+]2cc(-c3ccc(Cl)cc3)n3c2CCC3)cc1 | 32.4% (active) |
| Cc1ccc(C)n1-c1ccncc1 | 2.29% |
| O=C(CSc1nccc(=O)[nH]1)Nc1ccc(N2CCOCC2)c(Cl)c1 | 12.6% |
| Cc1ccc(C)c2[nH]c(=O)c(CCNC(=O)c3cccs3)cc12 | 2.31% |
| CCCNC(=O)N1CCN(C(=O)NCCC)CC1 | 8.13% |
| COn1c(=O)c(=O)n(OC)c2ccccc21 | 6.69% |
| CCN(CC)S(=O)(=O)c1ccc(N(C)CCc2ccc(OC)c(OC)c2)nc1 | 3.43% |
| CCOC(=O)c1ccc(N/C(=N/S(=O)(=O)c2ccccc2)c2ccccc2)cc1 | -3.7% |

| SMILES | inhibition |
| --- | --- |
| S=C(NCCCc1ccccc1)Nc1ccc(Br)cc1 | 27.8% (active) |
| CC(=O)c1c(C)[nH]c(C(=O)COC(=O)c2cccc(S(=O)(=O)N(C)c3ccccc3)c2)c1C | 74.2% (active) |
| CSc1ncc(C(=O)Nc2ccc(C)cc2C)c(C)n1 | 0.26% |
| CCc1ccc[n+](-c2nc([O-])sc2C=O)c1 | 9.19% |
| CN(c1ccccc1)S(=O)(=O)c1cccc(C(=O)NNC(=O)c2ccncc2)c1 | 1.22% |
| O=C1C(Cl)=C(Oc2ccccc2)C(=O)c2ccccc21 | 30.4% (active) |
| Cc1ccc(S(=O)(=O)N2CCCC(C(=O)N3CCN(C)CC3)C2)cc1 (stereo not given) | -2.93% |
| O=C(c1ccccc1)C(O)(CN1CCCCC1)c1ccccc1 (stereo not given) | 8.34% |
| FC(F)(F)Oc1ccccc1C(c1nnnn1C1CCCCC1)N1CCN(C/C=C/c2ccccc2)CC1 (stereo not given) | -11.2% |
| COC(C/C=C/C(=O)[C@@H](C)OCc1ccccc1)OC | 3.64% |
| COc1cccc(CNC(=O)CCC2CCCN(C(=O)c3ccc(F)c(Cl)c3)C2)c1 (stereo not given) | -0.63% |
| C[C@H](NC(=O)c1[nH]cnc1C(=O)Nc1nccs1)c1ccccc1 | 11.9% |
| Fc1ccc(COc2cccc(-c3n[nH]c(=S)o3)c2)cc1 | 8.85% |
| CCCN(Cc1cc2cccc(C)c2[nH]c1=O)S(C)(=O)=O | -2.81% |
| N#Cc1ccc(OCCN2C(=O)NC3(CCSC3)C2=O)cc1 (stereo not given) | -5.81% |
| FC(F)Oc1ccccc1NC(=S)Nc1cccc(Cl)c1Cl | -7.36% |
| O=C(Nc1ccc(S(=O)(=O)NCC2CCCO2)cc1)c1ccc(F)cc1 (stereo not given) | 1.2% |
| Cc1ccc(C(C(=O)NCc2ccco2)N(CC2CCCO2)C(=O)Cn2nnc3ccccc32)cc1 (stereo not given) | -3.06% |
| CC(C)(C)C(=O)c1c(N)[nH]c(C(=O)c2ccccc2)c1-c1ccc(F)cc1 | -1.9% |
| COc1ccc(CN(C)C(=O)Cc2ccsc2)c(OC)c1OC | 6.37% |
| CCCCOC(=O)c1ccc(NC(c2ccc(C)cc2)P(=O)(OC)OC)cc1 (stereo not given) | 8.39% |
| Cc1ccc(C(=O)NCC(c2cccs2)N(C)C)cc1S(=O)(=O)N1CCOCC1 (stereo not given) | 4.49% |
| C=CCC1(CC=C)CCCN1C(=O)c1cc(COc2ccc(-n3cncn3)cc2)on1 | 41.9% (active) |

| SMILES | inhibition |
| --- | --- |
| CC(CN1CCCCC1)c1ccccc1 (stereo not given) | 2.28% |
| Cc1ccc(N2CC(C(=O)NCCS(=O)(=O)N3CCN(c4ccccc4)CC3)CC2=O)cc1 (stereo not given) | 8.26% |
| COc1ccccc1NC(=S)N1CCC(NC(=O)C23CC4CC(CC(C4)C2)C3)CC1 | 6.64% |
| COc1ccccc1CNc1nc(Nc2ccccc2Cl)c2sccc2n1 | 11.1% |
| COc1ccc(CC(=O)Nc2nc(-c3ccc(F)c(F)c3)cs2)cc1OC | 32.4% (active) |
| Cc1ccc(S(=O)(=O)N2CCC(N3CCCCCC3)CC2)cc1 | 6.92% |
| Cc1ccccc1CSc1nnc(-c2ccccn2)n1N | -0.16% |
| CC(C)c1ccc(NC(=O)CCN2C(=O)c3ccc([N+](=O)[O-])cc3C2=O)cc1 | -6.62% |
| CCN(CC)CCCC(C)n1c2nc(=O)[nH]c(=O)c-2nc2cc(Cl)ccc21 (stereo not given) | 41.2% (active) |
| COc1cccc(/C=C2\SC(=N)N(c3ccc(F)cc3)C2=O)c1 | 11% |
| N#Cc1c(NC(=O)c2ccc(N3CCOCC3)c([N+](=O)[O-])c2)sc2c1CCCC2 | 2.95% |
| Nc1nnc(SCC(=O)Nc2ccc3nc(SCC(=O)Nc4ccccc4)sc3c2)s1 | 43.5% (active) |
| CCOc1ccc(CN(Cc2ccco2)S(=O)(=O)c2ccc(-n3cnnn3)c(OC)c2)cc1 | 4.28% |
| Cc1cccc(-n2c(Cc3cc(=O)[nH]c(=O)[nH]3)nnc2SC(C)C)c1 | -3.22% |
| CC(C)C(=O)Nc1ccc2c3c(cccc13)CC2 | -8.88% |
| CCC(=O)c1ccc(OCC(=O)N(CC)CC2COc3ccccc3O2)cc1 (stereo not given) | -6.74% |
| Cc1onc(-c2ccccc2)c1-c1nnc(COC(=O)c2ccc(N(C)C)cc2)o1 | 66.8% (active) |
| O=C(NCC1(N2CCCCC2)CCCCC1)c1ccc(NS(=O)(=O)c2ccc(F)cc2)cc1 | 6.39% |
| CCN1CCN(C(=O)N[C@@H](C(=O)N[C@@H]2C(=O)N3C(C(=O)O)=C(CSc4nnnn4C)CS[C@H]23)c2ccc(O)cc2)C(=O)C1=O | -7.79% |
| CC1CCC2(CC1)NC(=O)N(Cc1nnc(-c3cccs3)o1)C2=O (stereo not given) | 8.17% |
| O=C(NC1=CC(=O)c2ccccc2C1=O)c1ccccc1 | 36.2% (active) |
